Data published in PubChem BioAssay (NCI).
About 83,000 compounds went through this panel and 20% of them were active in at least one assay; those are over-represented in the sample as a whole.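 The test compound was applied at a single concentration to cells in 96-well plates for 48 hours, and percent growth was recorded.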 The source made the active and inactive calls. The calls were made as follows: active = growth percent below 10; inactive = the rest.

System: CCRF-CEM leukemia
Test: NCI-60 one-dose screen, 48 h (100 = growth as untreated, 0 = no growth, -100 = all killed)
Details: 10 µM unless noted

SMILES | growth
c1ccc2c(Cc3csc4ccccc34)csc2c1 | 94.2% (inactive)
COc1ccc(-c2[nH]nc(N)c2-c2cc(OC)c(OC)c(OC)c2)cc1 | -5.92% (active)
Cc1nc2ccc(Nc3nc(NCCN4CCOCC4)nc(Nc4ccc(F)cc4)n3)cc2n1Cc1ccccc1 | 29.5% (inactive)
COc1ccc(C2CC(c3ccc(Nc4ccnc5cc(Cl)ccc45)cc3)=NN2c2ccccc2)cc1 (stereo not given) | 69.8% (inactive)
CCCCn1c(C)nc2cc(Nc3nc(Cl)nc4nc[nH]c34)ccc21 | 78% (inactive)
COc1ccc(C(=O)/C=C/c2cn(-c3ccccc3)nc2-c2cccc(Nc3ccnc4cc(Cl)ccc34)c2)cc1 | 48.3% (inactive)
Clc1ccc(Nc2ncnc3c2sc2ncccc23)c(Cl)c1 | 16.6% (inactive)
Nc1nonc1-c1nc2ccccc2n1Cc1ccc(F)cc1 | 54.2% (inactive)
CC(C)(C)c1ccc(Cn2c(-c3nonc3N)nc3ccccc32)cc1 | 46.7% (inactive)
COC1=CC(c2ccc[nH]2)=N/C1=C\c1[nH]c(C)c(C(=O)CCCCCCCCC(=O)O[C@H]2CC[C@H]3C4CCc5cc(O)ccc5C4CC[C@]23C)c1C (stereo not given in full) | 11.5% (inactive)
Fc1ccc(-c2ccnc3nc(-c4ccncc4)nn23)cc1 | 110% (inactive)
COc1cc(C2CC(c3cccc(Nc4ccnc5cc(Cl)ccc45)c3)=NN2c2ccccc2)cc(OC)c1OC (stereo not given) | 57.1% (inactive)
COc1cc(C2CC(c3ccc(Cl)cc3)=NN2C=O)ccc1OS(=O)(=O)c1ccc(C)cc1 (stereo not given) | 76.3% (inactive)
NC(N)=N/N=C/c1ccccc1 | 84.8% (inactive)
COc1ccc(Nc2ncnc3c2sc2nc(C)cc(C)c23)cc1 | 104% (inactive)
Clc1ccc(-c2nc(Br)cn3ccnc23)cc1 | 92.8% (inactive)
CCCCCCCCCCCCCCCc1cc(O)ccc1[N+](=O)[O-] | 9.46% (active)
CCOC(=O)c1ccccc1SC(C[N+](=O)[O-])c1ccccc1 (stereo not given) | 65.5% (inactive)
COc1ccc(OC)c(Nc2nc(-c3c(C)nc4sccn34)cs2)c1 | 38.1% (inactive)

SMILES | growth
CC1=NOCC(=O)N1 | 90.3% (inactive)
CC(C)CC(NC(=O)OCC1c2ccccc2-c2ccccc21)C(=O)O (stereo not given) | 98.7% (inactive)
COc1ccc(C2=Nn3c(nnc3-c3ccc(Cl)cc3N)SC2)cc1 | 73.2% (inactive)
Nc1c(C(=O)c2ccc(Br)cc2)sc2nc3c(cc12)CCCC3 | 89.9% (inactive)
O=C(N=Nc1c(Cl)c(O)c2ccccc2c1O)C(=O)Nc1cccc(C(F)(F)F)c1 | 6.57% (active)
CCCCn1c(C)nc2ccc(Nc3nc(Cl)nc4nc[nH]c34)cc21 | 53% (inactive)
Cc1cc(C)c2c(n1)sc1c(Nc3ccc(OCc4ccccc4)cc3)ncnc12 | 86.6% (inactive)
COc1ccc(/C=C2\CCCC3=C2N=C2SC(C)=NN2C3c2ccc(OC)c(OC)c2)cc1OC (stereo not given) | 3.82% (active)
COc1cccc(Cn2c(-c3nonc3NC(C)=O)nc3ccccc32)c1 | 41% (inactive)
Cc1cc(C)c2c(n1)sc1c(Nc3ccc(Cl)cc3Cl)ncnc12 | 16.1% (inactive)
COc1cc(C(=O)/C=C/c2cn(-c3ccccc3)nc2-c2cccc(Nc3ccnc4cc(Cl)ccc34)c2)cc(OC)c1OC | 21% (inactive)
Cc1ccc(C2CC(c3cccs3)=NN2c2ccc(S(N)(=O)=O)cc2)s1 (stereo not given) | 80.6% (inactive)
COc1cc(C2C=C(C)N=C3SC=NN32)cc(OC)c1OC (stereo not given) | 90.7% (inactive)
COc1ccc2cc(-c3nc(C)c(C(C)=O)c(-c4ccc(C)cc4)n3)ccc2c1 | 89.7% (inactive)
C=CCn1c(C)nc2cc(Nc3nc(N4CCOCC4)nc4nc[nH]c34)ccc21 | 89.9% (inactive)
O=C1C(Cl)=C(N/N=c2/[nH][nH]/c(=N/NC3=C(Cl)C(=O)c4ccccc4C3=O)c3ccccc23)C(=O)c2ccccc21 | 16.5% (inactive)
Cc1ccc2cc3c(NC(=O)c4cccnc4)nn(C)c3nc2c1 | 72.2% (inactive)
Cc1ccc(-c2nc3ccccc3c(=O)n2/N=C/c2cccc3ccccc23)cc1 | 55.2% (inactive)

System: MOLT-4 leukemia
Test: as above
Details: 10 µM unless noted

SMILES | growth
c1ccc2c(Cc3csc4ccccc34)csc2c1 | 87% (inactive)
COc1ccc(-c2[nH]nc(N)c2-c2cc(OC)c(OC)c(OC)c2)cc1 | -2.96% (active)
Cc1nc2ccc(Nc3nc(NCCN4CCOCC4)nc(Nc4ccc(F)cc4)n3)cc2n1Cc1ccccc1 | 22.7% (inactive)
COc1ccc(C2CC(c3ccc(Nc4ccnc5cc(Cl)ccc45)cc3)=NN2c2ccccc2)cc1 (stereo not given) | 52.3% (inactive)
CCCCn1c(C)nc2cc(Nc3nc(Cl)nc4nc[nH]c34)ccc21 | 64% (inactive)
COc1ccc(C(=O)/C=C/c2cn(-c3ccccc3)nc2-c2cccc(Nc3ccnc4cc(Cl)ccc34)c2)cc1 | 104% (inactive)
Clc1ccc(Nc2ncnc3c2sc2ncccc23)c(Cl)c1 | 8.22% (active)
Nc1nonc1-c1nc2ccccc2n1Cc1ccc(F)cc1 | 30% (inactive)
CC(C)(C)c1ccc(Cn2c(-c3nonc3N)nc3ccccc32)cc1 | 62.6% (inactive)
COC1=CC(c2ccc[nH]2)=N/C1=C\c1[nH]c(C)c(C(=O)CCCCCCCCC(=O)O[C@H]2CC[C@H]3C4CCc5cc(O)ccc5C4CC[C@]23C)c1C (stereo not given in full) | 19.5% (inactive)
CCCOC(=O)C1c2cc3c(cc2CC(C)C1C(=O)OCCC)OCO3 (stereo not given) | 90.9% (inactive)
Fc1ccc(-c2ccnc3nc(-c4ccncc4)nn23)cc1 | 94.9% (inactive)
COc1cc(C2CC(c3cccc(Nc4ccnc5cc(Cl)ccc45)c3)=NN2c2ccccc2)cc(OC)c1OC (stereo not given) | 74.4% (inactive)
COc1cc(C2CC(c3ccc(Cl)cc3)=NN2C=O)ccc1OS(=O)(=O)c1ccc(C)cc1 (stereo not given) | 91.5% (inactive)
NC(N)=N/N=C/c1ccccc1 | 95% (inactive)
COc1ccc(Nc2ncnc3c2sc2nc(C)cc(C)c23)cc1 | 95.9% (inactive)
CCCCCCCCCCCCCCCc1cc(O)ccc1[N+](=O)[O-] | 32.2% (inactive)
CCOC(=O)c1ccccc1SC(C[N+](=O)[O-])c1ccccc1 (stereo not given) | 94.3% (inactive)
COc1ccc(OC)c(Nc2nc(-c3c(C)nc4sccn34)cs2)c1 | 9.57% (active)

SMILES | growth
CC1=NOCC(=O)N1 | 102% (inactive)
CC(C)CC(NC(=O)OCC1c2ccccc2-c2ccccc21)C(=O)O (stereo not given) | 96.2% (inactive)
COc1ccc(C2=Nn3c(nnc3-c3ccc(Cl)cc3N)SC2)cc1 | 101% (inactive)
Nc1c(C(=O)c2ccc(Br)cc2)sc2nc3c(cc12)CCCC3 | 96.4% (inactive)
O=C(N=Nc1c(Cl)c(O)c2ccccc2c1O)C(=O)Nc1cccc(C(F)(F)F)c1 | 35.2% (inactive)
CCCCn1c(C)nc2ccc(Nc3nc(Cl)nc4nc[nH]c34)cc21 | 37.9% (inactive)
Cc1cc(C)c2c(n1)sc1c(Nc3ccc(OCc4ccccc4)cc3)ncnc12 | 101% (inactive)
COc1ccc(/C=C2\CCCC3=C2N=C2SC(C)=NN2C3c2ccc(OC)c(OC)c2)cc1OC (stereo not given) | 27.7% (inactive)
COc1cccc(Cn2c(-c3nonc3NC(C)=O)nc3ccccc32)c1 | 38.7% (inactive)
Cc1cc(C)c2c(n1)sc1c(Nc3ccc(Cl)cc3Cl)ncnc12 | 11.6% (inactive)
COc1cc(C(=O)/C=C/c2cn(-c3ccccc3)nc2-c2cccc(Nc3ccnc4cc(Cl)ccc34)c2)cc(OC)c1OC | 63.3% (inactive)
O=c1c2sc3ncc(Cl)cc3c2nnn1-c1cccc(Cl)c1 | 90.2% (inactive)
Cc1ccc(C2CC(c3cccs3)=NN2c2ccc(S(N)(=O)=O)cc2)s1 (stereo not given) | 89.2% (inactive)
COc1cc(C2C=C(C)N=C3SC=NN32)cc(OC)c1OC (stereo not given) | 97.2% (inactive)
COc1ccc2cc(-c3nc(C)c(C(C)=O)c(-c4ccc(C)cc4)n3)ccc2c1 | 106% (inactive)
C=CCn1c(C)nc2cc(Nc3nc(N4CCOCC4)nc4nc[nH]c34)ccc21 | 74.4% (inactive)
O=C1C(Cl)=C(N/N=c2/[nH][nH]/c(=N/NC3=C(Cl)C(=O)c4ccccc4C3=O)c3ccccc23)C(=O)c2ccccc21 | 11.4% (inactive)
Cc1ccc2cc3c(NC(=O)c4cccnc4)nn(C)c3nc2c1 | 94.3% (inactive)
Cc1ccc(-c2nc3ccccc3c(=O)n2/N=C/c2cccc3ccccc23)cc1 | 55.9% (inactive)
